Test [1] is described as follows: ACEA_ER_AUC_viability: ACEA Biosciences xCELLigence Real-Time Cell Analysis on Estrogen Receptor Agonism for Viability (AID 2283782).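 Further: hit means loss of impedance signal meaning reduced cell growth or viability.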 An outline of the steps:
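Read-out: real-time electrical impedance (RT-CES) area under curve, loss of signal taken as reduced viability, normalized to DMSO baseline. T-47D cells, charcoal-stripped serum medium, compounds up to 100 uM final, continuous exposure, 80 h.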

The nature of test [2]: ACEA_AR_agonist_AUC_viability: ACEA Biosciences xCELLigence Real-Time Cell Analysis on Androgen Receptor Agonism for Viability (AID 2283775).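 On AC50: viability read 80 hours after compound addition.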 A digest of the protocol:
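Viability endpoint from xCELLigence impedance in 22Rv1 prostate cells at 80 h. Eight-point series, 100 uM maximum final.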

A short description of test [3]: ACEA_AR_antagonist_AUC_viability: ACEA Biosciences xCELLigence Real-Time Cell Analysis on Androgen Receptor Antagonism for Viability (AID 2283776).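 Further: 22Rv1 human prostate cancer cells growing on impedance electrode plates; hits lower the growth signal relative to DMSO meaning cytotoxicity.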 A digest of the protocol: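 Impedance read-out (RT-CES): area under growth curve at 80 h post-dose, loss of signal scored vs DMSO baseline. 22Rv1 cells; 8-pt 1:4 series, top 100 uM final, ≤0.5% DMSO; biological duplicate.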

The next test has as its target AR (gene 367) (UniProt P10275). Description: ACEA_AR_antagonist_80hr: ACEA Biosciences xCELLigence Real-Time Cell Analysis on Androgen Receptor Antagonism for Proliferation (AID 2283787).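 Further: 22Rv1 human prostate cancer cells with growth followed by electrical impedance; hits lower the impedance growth signal relative to DMSO.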 An outline of the steps:
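Measures real-time proliferation of 22Rv1 prostate cancer cells by electrode impedance at 80 hours after dosing. Test articles ran at eight concentrations (1:4 steps, top 100 uM final) in biological duplicate.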

The nature of test [4]: STM_H9_NormalizedViability: Cytotoxicity Assessment at 120 hours in the Stemina devTOX quickPredict H9 human embryonic stem cell (hESC)-based Assay (AID 2283784). A digest of the protocol: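 Here, H9 cells received test compound with daily medium renewal. Each plate included methotrexate references (1uM, 5 nM), 0.1% DMSO and media blanks; CellTiter-Fluor RFU was normalized to DMSO.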

The subject of test [5] is frog Estrogen Receptor (ESR1), gene 398734. Description: ATG_frER1_XSP1: Attagene TRANS-FACTORIAL Multi-Species (XSP1) HepG2 Assay for frog Estrogen Receptor (ESR1) (AID 2283777). A digest of the protocol:
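Transient MRTU transfection, HepG2 (human liver); 24 h dosing, 3 nM 6α-fluorotestosterone co-added; RNA → RT-PCR → 6-FAM labeling → CE; upward activity vs DMSO.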

Test [6] deals with zebrafish Estrogen Receptor (ESR2A), gene 317734. Description: ATG_zfER2a_XSP1: Attagene TRANS-FACTORIAL Multi-Species (XSP1) HepG2 Assay for zebrafish Estrogen Receptor (ESR2A) (AID 2283778). A digest of the protocol:
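Transient transfection of HepG2 (human liver) with MRTU constructs; chemical dosing for 24 h; medium contained 3 nM 6-alpha-fluorotestosterone to partly stimulate AR. RT-PCR/CE fluorescence of reporter transcripts; positive direction vs DMSO.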

The target in test [7] is chicken Estrogen Receptor (ESR1), ESR1 (gene 396099) (UniProt P06212). Description: ATG_chERa_XSP1: Attagene TRANS-FACTORIAL Multi-Species (XSP1) HepG2 Assay for chicken Estrogen Receptor (ESR1) (AID 2283779). A digest of the protocol:
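Read-out: fluorescent reporter mRNA fragments resolved by capillary electrophoresis after RT-PCR and HpaI digestion. Transfected HepG2 cells carried chimeric NR-Gal4 constructs, were dosed 24 h with 3 nM 6-alpha-fluorotestosterone added, and activity was fitted upward relative to DMSO.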

The target in test [8] is Estrogen receptor (Homo sapiens) (UniProt P03372). Description: ATG_hERa_XSP1: Attagene TRANS-FACTORIAL Multi-Species (XSP1) HepG2 Assay for human Estrogen Receptor (ESR1) (AID 2283780). An outline of the steps: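 Reporter transcripts from multiplexed GAL4-UAS units driven by NR-Gal4 chimeras in transiently transfected HepG2 were measured by RT-PCR with capillary electrophoresis 24 h post-dose, with 3 nM 6-alpha-fluorotestosterone present; gain-of-signal relative to DMSO.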

Test [9] relates to turtle Estrogen Receptor (ESR1), gene 101933533. Description: ATG_trERa_XSP1: Attagene TRANS-FACTORIAL Multi-Species (XSP1) HepG2 Assay for turtle Estrogen Receptor (ESR1) (AID 2283781). A digest of the protocol:
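Transfect HepG2 with reporter units → dose chemical 24 h (medium has 3 nM 6-alpha-fluorotestosterone) → isolate RNA, RT-PCR → FAM primer extension, HpaI digest → capillary electrophoresis; gain of signal vs DMSO.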

The test system of test [10] is turtle Androgen Receptor (AR), gene 101947425. Briefly: ATG_trAR_XSP1: Attagene TRANS-FACTORIAL Multi-Species (XSP1) HepG2 Assay for turtle Androgen Receptor (AR) (AID 2283786). An outline of the steps:
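Partial androgen stimulation is provided by 3 nM 6-alpha-fluorotestosterone in a multi-species trans-factorial panel expressing a turtle AR–GAL4 fusion in HepG2. After 24 h, reporter mRNA is measured by RT-PCR and capillary electrophoresis and fitted upward against DMSO.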

For test [11], the target named is GAL4 Transcription Factor (Internal Marker), GAL4 (gene 855828) (UniProt P04386). Description: ATG_GAL4_XSP1: Attagene TRANS-FACTORIAL Multi-Species (XSP1) HepG2 Assay for GAL4 Transcription Factor (Internal Marker) (AID 2283789). An outline of the steps: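 This background-control endpoint measures GAL4-driven reporter mRNA via RT-PCR and capillary electrophoresis of labelled fragments. Transiently transfected HepG2 cells were treated 24 h, with 3 nM 6-alpha-fluorotestosterone included, and gain-of-signal was fitted against DMSO.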

Test [12] can be described thus: ATG_M_06_XSP1: Attagene TRANS-FACTORIAL Multi-Species (XSP1) HepG2 Assay for M06 Transcription Factor (Internal Marker) (AID 2283790). A digest of the protocol:
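This background-control readout tracks M06 reporter mRNA, measured by RT-PCR and capillary electrophoresis. HepG2 cells transiently carrying the GAL4-UAS reporter panel were dosed for 24 h with 3 nM 6-alpha-fluorotestosterone added for partial AR stimulation; increases were scored relative to DMSO.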

The nature of test [13]: ATG_M_61_XSP1: Attagene TRANS-FACTORIAL Multi-Species (XSP1) HepG2 Assay for M61 Transcription Factor (Internal Marker) (AID 2283797). An outline of the steps:
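Background-control readout: reporter transcripts measured by RT-PCR and capillary electrophoresis 24 h after dosing transiently transfected HepG2 multi-reporter cells, with 3 nM 6-alpha-fluorotestosterone present. Fitted in the positive direction relative to DMSO.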

The nature of test [14]: ATG_M_19_XSP1: Attagene TRANS-FACTORIAL Multi-Species (XSP1) HepG2 Assay for M19 Transcription Factor (Internal Marker) (AID 2283798). A digest of the protocol:
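Readout is reporter mRNA induction quantified via RT-PCR, 6-FAM labeling, HpaI digestion and capillary electrophoresis, fitted in the positive direction versus DMSO baseline. Transfected HepG2 cells exposed 24 h, medium including 3 nM 6-alpha-fluorotestosterone.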

A short description of test [15]: ATG_M_32_XSP1: Attagene TRANS-FACTORIAL Multi-Species (XSP1) HepG2 Assay for M32 Transcription Factor (Internal Marker) (AID 2283799). An outline of the steps:
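Reporter transcripts from the M32 internal-control unit measured by RT-PCR, FAM labelling, HpaI digestion and capillary electrophoresis after 24 h compound exposure of transfected HepG2, 3 nM 6-alpha-fluorotestosterone included; DMSO baseline, positive-direction fit.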

The target of test [16] is mouse Peroxisome Proliferator-activated Receptor gamma (PPARg), Pparg (gene 19016) (UniProt P37238). Description: ATG_mPPARg_XSP1: Attagene TRANS-FACTORIAL Multi-Species (XSP1) HepG2 Assay for mouse Peroxisome Proliferator-activated Receptor gamma (PPARg) (AID 2283802). An outline of the steps: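 Readout is reporter mRNA induction, measured by RT-PCR with 6-FAM labelling, HpaI digestion and capillary electrophoresis, 24 h post-dose relative to DMSO. Transient multi-reporter transfection of human HepG2 with mouse PPARg–GAL4 fusion; 3 nM 6-alpha-fluorotestosterone included.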

For test [17], the target named is Nuclear receptor subfamily 1 group I member 2 (Mus musculus) (UniProt O54915). Briefly: ATG_mPXR_XSP1: Attagene TRANS-FACTORIAL Multi-Species (XSP1) HepG2 Assay for mouse Pregnane X Receptor (PXR) (AID 2283803). An outline of the steps:
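Transiently transfected HepG2 cells expressing a receptor-Gal4 chimera drive a GAL4-UAS reporter; 3 nM 6-alpha-fluorotestosterone included. Reporter mRNA read 24 h post-dose by RT-PCR and capillary electrophoresis; gain of signal relative to DMSO.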

The structures appear in SMILES notation. Inconclusive results are not listed. Active and inactive are the calls of the source. How the source made its calls: active means hit-call score of the fitted dose curve at least 0.9, where 1 is the maximum; inconclusive means response in the unintended direction; inactive means score below 0.9.

Chain of AR (gene 367) (P10275 whole entry, looked up): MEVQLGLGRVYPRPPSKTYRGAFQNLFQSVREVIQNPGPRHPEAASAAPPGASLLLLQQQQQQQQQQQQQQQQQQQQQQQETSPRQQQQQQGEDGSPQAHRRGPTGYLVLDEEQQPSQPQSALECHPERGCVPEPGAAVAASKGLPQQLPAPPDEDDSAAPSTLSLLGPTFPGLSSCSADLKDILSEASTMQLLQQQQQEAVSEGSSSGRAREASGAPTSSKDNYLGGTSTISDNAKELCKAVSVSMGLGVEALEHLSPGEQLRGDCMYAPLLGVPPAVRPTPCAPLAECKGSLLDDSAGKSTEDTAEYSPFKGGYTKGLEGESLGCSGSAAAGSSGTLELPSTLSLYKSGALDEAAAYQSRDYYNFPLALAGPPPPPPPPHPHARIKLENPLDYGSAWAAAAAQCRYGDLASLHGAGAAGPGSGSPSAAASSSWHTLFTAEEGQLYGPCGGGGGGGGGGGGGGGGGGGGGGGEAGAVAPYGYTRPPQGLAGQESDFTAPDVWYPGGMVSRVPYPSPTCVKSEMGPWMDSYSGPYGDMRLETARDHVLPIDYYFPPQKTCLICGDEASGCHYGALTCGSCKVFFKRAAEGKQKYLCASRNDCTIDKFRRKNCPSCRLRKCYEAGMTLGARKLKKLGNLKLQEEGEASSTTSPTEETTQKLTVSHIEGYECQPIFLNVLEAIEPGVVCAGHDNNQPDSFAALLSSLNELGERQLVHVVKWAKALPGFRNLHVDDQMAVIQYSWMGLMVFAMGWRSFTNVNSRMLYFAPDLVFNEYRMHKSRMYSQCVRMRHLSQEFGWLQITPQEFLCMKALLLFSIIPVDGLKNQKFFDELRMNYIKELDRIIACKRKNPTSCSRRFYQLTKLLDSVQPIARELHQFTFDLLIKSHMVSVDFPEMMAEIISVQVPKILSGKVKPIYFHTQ
Chain of chicken Estrogen Receptor (ESR1), ESR1 (gene 396099) (P06212 whole entry, looked up, the tested form may be a part): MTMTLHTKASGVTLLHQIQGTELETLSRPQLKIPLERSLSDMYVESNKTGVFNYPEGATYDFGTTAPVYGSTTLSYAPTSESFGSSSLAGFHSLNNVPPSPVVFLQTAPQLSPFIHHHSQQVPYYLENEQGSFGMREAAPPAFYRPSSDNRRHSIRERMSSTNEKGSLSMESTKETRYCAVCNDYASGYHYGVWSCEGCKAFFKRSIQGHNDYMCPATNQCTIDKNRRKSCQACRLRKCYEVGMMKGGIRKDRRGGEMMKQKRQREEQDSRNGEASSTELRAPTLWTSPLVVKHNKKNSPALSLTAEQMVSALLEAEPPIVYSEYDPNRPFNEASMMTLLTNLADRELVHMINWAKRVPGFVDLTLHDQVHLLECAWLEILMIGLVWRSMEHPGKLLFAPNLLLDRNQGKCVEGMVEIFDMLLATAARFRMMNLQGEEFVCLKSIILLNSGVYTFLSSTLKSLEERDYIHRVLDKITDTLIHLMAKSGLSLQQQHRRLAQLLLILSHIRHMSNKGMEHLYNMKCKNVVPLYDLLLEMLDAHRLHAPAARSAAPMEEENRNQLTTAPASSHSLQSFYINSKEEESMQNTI
Chain of Estrogen receptor (Homo sapiens) (P03372 whole entry, looked up, the tested form may be a part): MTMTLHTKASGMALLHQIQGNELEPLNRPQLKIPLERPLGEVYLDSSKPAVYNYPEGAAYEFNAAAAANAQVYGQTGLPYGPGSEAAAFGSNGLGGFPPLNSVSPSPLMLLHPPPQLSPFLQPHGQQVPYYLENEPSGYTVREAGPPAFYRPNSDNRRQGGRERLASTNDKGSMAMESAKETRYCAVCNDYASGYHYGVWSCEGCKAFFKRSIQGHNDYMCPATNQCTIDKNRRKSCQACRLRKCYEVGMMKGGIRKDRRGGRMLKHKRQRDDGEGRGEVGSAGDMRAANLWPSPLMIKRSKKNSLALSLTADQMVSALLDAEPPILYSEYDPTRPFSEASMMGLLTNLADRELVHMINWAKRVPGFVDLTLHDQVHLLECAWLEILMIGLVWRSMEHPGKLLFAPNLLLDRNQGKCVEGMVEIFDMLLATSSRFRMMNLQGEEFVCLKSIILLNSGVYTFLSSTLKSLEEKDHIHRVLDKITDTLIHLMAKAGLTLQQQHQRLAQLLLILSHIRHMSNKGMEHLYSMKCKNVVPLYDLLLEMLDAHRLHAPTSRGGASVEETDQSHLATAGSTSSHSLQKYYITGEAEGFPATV
Chain of Nuclear receptor subfamily 1 group I member 2 (Mus musculus) (O54915 whole entry, looked up, the tested form may be a part): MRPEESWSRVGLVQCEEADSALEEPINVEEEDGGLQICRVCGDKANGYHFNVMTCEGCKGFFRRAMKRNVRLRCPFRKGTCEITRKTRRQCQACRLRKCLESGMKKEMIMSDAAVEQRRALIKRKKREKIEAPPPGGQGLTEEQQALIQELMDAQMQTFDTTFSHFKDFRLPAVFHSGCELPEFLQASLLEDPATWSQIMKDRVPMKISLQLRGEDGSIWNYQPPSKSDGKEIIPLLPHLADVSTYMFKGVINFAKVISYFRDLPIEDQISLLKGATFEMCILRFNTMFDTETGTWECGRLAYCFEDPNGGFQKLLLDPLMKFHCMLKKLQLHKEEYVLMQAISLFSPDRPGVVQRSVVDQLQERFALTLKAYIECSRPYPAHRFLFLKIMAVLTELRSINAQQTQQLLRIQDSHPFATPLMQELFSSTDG
Chain of GAL4 Transcription Factor (Internal Marker), GAL4 (gene 855828) (P04386 whole entry, looked up, the tested form may be a part): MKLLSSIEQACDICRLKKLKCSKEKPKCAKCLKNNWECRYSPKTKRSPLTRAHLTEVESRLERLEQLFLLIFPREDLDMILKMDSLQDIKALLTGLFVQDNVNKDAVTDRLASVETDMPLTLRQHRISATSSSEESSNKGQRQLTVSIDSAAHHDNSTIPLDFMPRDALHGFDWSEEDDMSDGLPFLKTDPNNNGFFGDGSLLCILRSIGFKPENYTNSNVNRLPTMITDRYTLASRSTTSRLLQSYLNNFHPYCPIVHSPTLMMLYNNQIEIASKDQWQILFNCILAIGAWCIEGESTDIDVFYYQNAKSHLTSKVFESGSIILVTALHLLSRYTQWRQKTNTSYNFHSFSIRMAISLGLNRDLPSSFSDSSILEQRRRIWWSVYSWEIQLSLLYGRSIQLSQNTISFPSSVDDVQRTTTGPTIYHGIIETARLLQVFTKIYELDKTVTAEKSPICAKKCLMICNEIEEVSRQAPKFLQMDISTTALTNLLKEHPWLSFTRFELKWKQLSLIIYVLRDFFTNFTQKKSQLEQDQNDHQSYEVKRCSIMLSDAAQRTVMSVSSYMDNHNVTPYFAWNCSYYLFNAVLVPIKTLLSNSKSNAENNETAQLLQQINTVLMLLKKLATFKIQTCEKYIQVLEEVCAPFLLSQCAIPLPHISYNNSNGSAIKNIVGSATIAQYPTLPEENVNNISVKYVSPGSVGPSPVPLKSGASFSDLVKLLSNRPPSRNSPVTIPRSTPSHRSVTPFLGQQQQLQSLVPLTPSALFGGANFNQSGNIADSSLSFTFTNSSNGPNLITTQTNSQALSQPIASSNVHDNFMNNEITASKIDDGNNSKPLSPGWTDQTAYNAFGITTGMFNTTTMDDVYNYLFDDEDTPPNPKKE
Chain of mouse Peroxisome Proliferator-activated Receptor gamma (PPARg), Pparg (gene 19016) (P37238 whole entry, looked up, the tested form may be a part): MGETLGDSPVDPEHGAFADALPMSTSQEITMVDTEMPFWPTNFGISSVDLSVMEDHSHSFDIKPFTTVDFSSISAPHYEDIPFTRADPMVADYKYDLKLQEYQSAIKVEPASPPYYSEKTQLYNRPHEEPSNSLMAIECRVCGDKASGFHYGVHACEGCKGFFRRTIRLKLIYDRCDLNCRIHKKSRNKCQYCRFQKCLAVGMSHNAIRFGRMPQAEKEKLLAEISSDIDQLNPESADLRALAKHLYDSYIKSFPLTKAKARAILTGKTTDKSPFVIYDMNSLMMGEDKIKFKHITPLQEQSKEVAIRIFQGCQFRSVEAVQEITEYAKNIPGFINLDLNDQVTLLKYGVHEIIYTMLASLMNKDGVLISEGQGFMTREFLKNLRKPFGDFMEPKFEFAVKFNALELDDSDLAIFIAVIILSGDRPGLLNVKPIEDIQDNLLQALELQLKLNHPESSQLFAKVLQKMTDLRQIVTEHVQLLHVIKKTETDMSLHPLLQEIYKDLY

As to `Brc1ccccn1`, the compound was called inactive in [1].
Consider `O=S(=O)(Cl)C(F)(F)C(F)(F)C(F)(F)C(F)(F)C(F)(F)C(F)(F)C(F)(F)C(F)(F)F`, for which the call in [1] was inactive.
For `Cc1ccc2c(c1)OCC(=O)CO2`, in [1], the compound was classed as inactive.
For `O=C1C=CC(=O)N1c1ccccc1`, the result (in [2]; in [3]; in test [1]; in the test with AR (gene 367)) was inactive.
What is called AC50 is the concentration at which the activity in the assay is half-maximal. Turning to `CCCCCCCCCCCCC[N+](C)(C)Cc1ccccc1`, the half-maximal activity concentration (AC50) in test [2] was 2.99 µM (active); in [3], 3.31 µM (active); in test [1], 7.37 µM (active); with AR (gene 367), 4.67 µM (active).
`CCCCCCCCn1sc(Cl)c(Cl)c1=O`: the AC50 in [2] was 21.3 µM (active); in [1] it was 1.99 µM (active). Also, the compound was classed as inactive in [3].
Regarding `CC(=O)CCC(C)C`, the call in test [2] was inactive.
Consider `CC(C)(C)c1cc(CCC(=O)OCC(COC(=O)CCc2cc(C(C)(C)C)c(O)c(C(C)(C)C)c2)(COC(=O)CCc2cc(C(C)(C)C)c(O)c(C(C)(C)C)c2)COC(=O)CCc2cc(C(C)(C)C)c(O)c(C(C)(C)C)c2)cc(C(C)(C)C)c1O`, for which the outcome in test [3] was inactive.
As to `O=S(=O)(O)CCC(F)(F)C(F)(F)C(F)(F)C(F)(F)F`, the call in [1] was inactive.
As to `CCCCC(CC)COC(=O)c1ccc(N(C)C)cc1` (stereo not drawn), the result in [2], in test [3] and in [4] was inactive. Also, the half-maximal activity concentration (AC50) in test [1] is 87.8 µM (active).
Regarding `OCC(F)(F)C(F)(F)C(F)(F)CO`, the result in [1] was inactive.
`CN1CN(C)CN(C)C1`: the compound was classed as inactive in test [1].
Take `CCC(Cc1c(I)cc(I)c(N)c1I)C(=O)O` (stereo not drawn): the compound was classed as inactive in test [2] and in test [3].
`O=C(c1ccccc1)c1ccc(O)cc1O`: the half-maximal activity concentration (AC50) is 0.652 µM (active) in test [5]; 1.65 µM (active) in test [6]; 1.55 µM (active) in test [7]; 3.15 µM (active) in test [8]; 2.24 µM (active) in test [9]. The compound was called inactive in test [10], in test [11], in test [12], in test [13], in test [14] and in [15]. For the same compound, the compound was called inactive in [16] and in [17].

The values are drawn from PubChem BioAssay (EPA / NIEHS).
